PubChem BioAssay
Values joined by “and” are separate entries in the source; they are usually repeats but may differ in a detail not shown here. Equal entries are not always repeated.

Legend:
[1] = system: Botulinum neurotoxin type F light chain protease (Clostridium botulinum); test: Clostridium botulinum type F light chain protease inhibitors, microsphere substrate cleavage, validation (AID 588459); conditions: multiplex microsphere protease substrate cleavage assay, flow cytometry; at 10 µM; hits give high values
[2] = molecular target: Botulinum neurotoxin type A (Clostridium botulinum) (UniProt P0DPI0); test: BoNT/A light chain protease inhibitors, biochemical, multiplex microsphere flow cytometry, validation set (AID 588460); conditions: at 10 µM, hits give high values
[3] = molecular target: Lethal factor (Bacillus anthracis) (UniProt P15917); test: Bacillus anthracis lethal factor inhibition, microsphere flow cytometry protease assay, validation at 10 µM (AID 588461); conditions: multiplex microsphere protease cleavage assay, hits give high values

Measured: inhibition

CC(C)C(=O)Nc1ccc2c3c(cccc13)CC2
inactive: [1] 1% | [2] 0.5% | [3] -3%

COc1ccc(C2(CCN=Cc3ccc(N(C)C)cc3)CCOC(C)(C)C2)cc1 (centres undefined)
inactive: [1] 9.1% | [2] 1.6% | [3] -2%

NC(=O)c1ccccc1O
inactive: [1] -3.5% | [2] -1.1% | [3] 2.5%

Cc1ccc(C2CC(=O)C(C=NCCN3CCN(CC(=O)Nc4cc(C)cc(C)c4)CC3)=C(O)C2)cc1 (centres undefined)
inactive: [1] 2% | [2] 0.6% | [3] 0.4%

Cc1ccc(S(=O)(=O)NC(=O)NN2CCCCCC2)cc1
inactive: [1] -4.6% | [2] -1.6% | [3] -4.1%

O=C(O)CCCCCCCC(=O)O
inactive: [1] 1.1% | [2] -0.8% | [3] -1.4%

Cc1csc(N)n1
inactive: [1] 0.3% | [2] 0.1% | [3] 3%

CC(=O)OC[C@H]1O[C@@H](Sc2cccc3cccnc23)[C@H](OC(C)=O)[C@@H](OC(C)=O)[C@H]1OC(C)=O
inactive: [1] -3.9% | [2] -0.4% | [3] 0.7%

CN(C)C(=O)Oc1cccc([N+](C)(C)C)c1
inactive: [1] 0.7% and -1.3% | [2] 0.2% and -0.7% | [3] 1.5% and 2.9%

CC1CNCCN1S(=O)(=O)c1cccc2cnccc12 (centres undefined)
inactive: [1] 2.5% | [2] -0.1% | [3] 1.6%

Cc1cc(=O)oc2cc(OC(C)C(=O)NCC3CCCO3)ccc12 (centres undefined)
inactive: [1] 3% | [2] 0.9% | [3] -4.8%

C=C(CC)C(=O)c1ccc(OCC(=O)O)c(Cl)c1Cl
inactive: [1] -6.2% | [2] -2.2% | [3] -10.3%

O=C(Nc1ccccc1)c1ccccc1CCc1ccccc1
inactive: [1] 0.9% | [2] -3.7% | [3] 3.9%

CCN(CC)C1=C(Cl)C(=O)C(Cl)C12OCCO2 (centres undefined)
inactive: [1] 1% | [2] 0.6% | [3] -1%

COc1ccc(/C=C/C(=O)c2cc3cccc(OC)c3oc2=O)cc1
inactive: [1] 2.3% | [2] 2.8% | [3] 8.8%

CNCCc1ccccn1
inactive: [1] 1.1% | [2] 1.1% | [3] -8.2%

O=C(NCCc1cccc(F)c1)[C@@H]1CSC2c3ccccc3C(=O)N21 (some centres undefined)
inactive: [1] 0.2% | [2] -0.3% | [3] 0.6%

COCCCN1C(=O)/C(=C\c2cccs2)C(C(=O)OC)=C1C
inactive: [1] -1.3% | [2] -0.8% | [3] 3.3%

C=C(C)C(=O)Nc1ccc(NC(C)C)cc1
inactive: [1] 0.4% | [2] -0.8% | [3] 5.7%

CC(=O)Oc1ccc2occ(/C=N/c3cc(=O)[nH]c(=S)[nH]3)c(=O)c2c1
inactive: [1] 2% | [2] 0.7% | [3] -4.2%

CCn1cc(CN2N=C(C)CC2c2ccccc2)c(C)n1 (centres undefined)
inactive: [1] -0.5% | [2] 0% | [3] -2.2%

COc1ccc(CC(=O)c2c(O)cc(O)cc2O)cc1OC
inactive: [1] 0% | [2] 1.7% | [3] -2.8%

CC1(C)S[C@@H]2[C@H](NC(=O)[C@H](N)c3ccccc3)C(=O)N2[C@H]1C(=O)O
inactive: [1] 2.6% and -3.6% | [2] 2.2% and -0.7% | [3] 5% and -3%

O=C(O)C(O)c1ccccc1 (centres undefined)
inactive: [1] 1.5% | [2] -1.4% | [3] 1.3%

CCNC1=C(Cl)C(=O)c2ccccc2C1=O
inactive: [1] 1.2% | [2] -0.3% | [3] -6%

CN(C)CCOC(c1ccccc1)c1ccccc1 (tested in a mixture with another compound)
inactive: [1] 1.8% | [2] -2.5% | [3] -6.7%

COc1ccc(-c2nnc(-c3cc4c(ccc5ccccc54)oc3=O)o2)cc1
inactive: [1] -0.8% | [2] 0.4% | [3] -1.7%

O=C(NCCc1c[nH]c2ccccc12)c1cccnc1
inactive: [1] -2.9% | [2] -0.7% | [3] 1.1%

COC(=O)c1cc(=O)c2ccc(OC)cc2o1
inactive: [1] -4.1% | [2] -0.9% | [3] 2.2%

CO[C@@]1(NC(=O)Cc2cccs2)C(=O)N2C(C(=O)O)=C(COC(N)=O)CS[C@@H]21
inactive: [1] -1.9% | [2] 1.4% | [3] -10%

O=C1C(=O)c2ccccc2C(O)=C1c1ccccc1F
inactive: [1] 4.6% | [2] 0.5% | [3] -1.5%

COc1ccc2c(CCNC(=O)c3ccc([N+](=O)[O-])cc3)c[nH]c2c1
inactive: [1] 1.6% | [2] -0.5% | [3] -5%

NS(=O)(=O)c1cc2c(cc1Cl)NC(CSCc1ccccc1)=NS2(=O)=O
inactive: [1] -4.8% | [2] 0% | [3] -2.3%

COc1ccc(C(=O)/C=C/c2ccc(OC(=O)c3cc(OC)c(OC)c(OC)c3)cc2)cc1
inactive: [1] 2.9% | [2] 0.3% | [3] -5%

COc1ccc(NC(=O)C2OC3OC(C)(C)OC3C3OC(C)(C)OC23)cc1 (centres undefined)
inactive: [1] -1.2% | [2] 1.3% | [3] -5.4%

CCn1c(C)cc2c(c1=O)C(c1ccccc1)C(C(=O)OC)=C(N)O2 (centres undefined)
inactive: [1] 0.3% | [2] -0.9% | [3] -3.3%

Fc1ccc(-c2cc(-c3ccccc3)nc(-n3cccn3)n2)cc1
inactive: [1] -6.3% | [2] -0.2% | [3] 2.3%

COc1ccc(CCNc2ncnc3c2[nH]c2cc(OC)c(OC)cc23)cc1OC
inactive: [1] -0.5% | [2] -0.5% | [3] -0.7%

O=C1CC(c2ccc(F)cc2)Cc2nc(NCC3CCCO3)ncc21 (centres undefined)
inactive: [1] -1% | [2] 0.1% | [3] -6.1%

CC(=O)C1=C(NC(=O)c2ccc(C(F)(F)F)cc2)C[C@@H]2[C@H]1C2(C)C
inactive: [1] 2% | [2] 1.5% | [3] -1%

O=C(O)CCSCCC(=O)O
inactive: [1] 1.3% | [2] -1.1% | [3] -7.4%

Cc1cc(OCC(=O)C(C)(C)C)c2c(C)c(C)c(=O)oc2c1
inactive: [1] -1.4% | [2] 0.5% | [3] 0.7%

Cc1ccccc1N1C(N)=NC(N)=NC1(C)C
inactive: [1] -1.5% | [2] -0.8% | [3] 6.8%

CC(=O)O[C@H]1CSC[C@H]1NC(=O)c1ccccc1
inactive: [1] -2.6% | [2] -1.2% | [3] -4.4%

O=C(c1ccccc1F)c1cc2c(cc1[N+](=O)[O-])OCCO2
inactive: [1] 5.4% | [2] -0.4% | [3] 3.6%

CN1CCC(=C2c3ccccc3C=Cc3ccccc32)CC1
inactive: [1] -1.3% | [2] -1.2% | [3] -8.4%

COc1ccc(C2OC[C@H]3O[C@H](O)[C@H](NC(C)=O)[C@@H](O)[C@@H]3O2)cc1 (some centres undefined)
inactive: [1] -3.6% | [2] -1.7% | [3] -9.6%

Cc1ccsc1/C=N\NC(=O)c1ccc2c(c1)OCO2
inactive: [1] 2.9% | [2] 0.4% | [3] -1.3%

CC(C)(C)C(=O)NCCCNc1ccc([N+](=O)[O-])cc1
inactive: [1] -0.6% | [2] -0.3% | [3] 3.3%

COc1ccccc1N1C(=O)C2CC(C)=C(C)CC2C1=O (centres undefined)
inactive: [1] -2.6% | [2] -0.4% | [3] 3.9%

CN(CCc1cnn(C)c1)Cc1nc(CC2CC2)no1
inactive: [1] 0.2% | [2] 0.4% | [3] 7%

O=C(NCCN1CCOCC1)c1ccc(Cl)cc1
inactive: [1] 2.4% | [2] 1.2% | [3] -2%

CCc1cc2c(=O)c(-c3nc(C)cs3)c(CCCC(=O)O)oc2cc1O
inactive: [1] 1.9% | [2] -1.9% | [3] -3.9%

CC(=O)NCCCCCCNC(C)=O
inactive: [1] 5.8% | [2] 2.3% | [3] 10.8%

COc1ccc2c(c1)C(=O)CC(c1ccccc1F)O2 (centres undefined)
inactive: [1] 1.4% | [2] -0.4% | [3] -0.9%

CCc1cc(/C(Cc2ccccn2)=N\O)c(O)cc1O
inactive: [1] -2.8% | [2] -2.8% | [3] -5.1%

CC(C)(C)[C@]1(O)CCN2C[C@H]3c4ccccc4CCc4cccc(c43)[C@@H]2C1
inactive: [1] -2.1% | [2] 0% | [3] -2.4%

CCS(=O)(=O)Nc1cc(OC)c(OC)cc1Cc1nccc2cc(OC)c(OC)cc12
inactive: [1] 0.2% | [2] 0.4% | [3] -0.6%

O=C(NC(=S)N1CCCCC1)c1cccnc1
inactive: [1] 1.2% | [2] 1% | [3] -4.6%

CCOc1ccc(C(NC(C)=O)c2ccc(OC)c(OC)c2)cc1 (centres undefined)
inactive: [1] -2.9% | [2] -0.9% | [3] 5.8%

C#C[C@]1(O)CC[C@H]2[C@@H]3CCc4cc(OC)ccc4[C@H]3CC[C@@]21C
inactive: [1] 0.9% | [2] 0.4% | [3] -5.2%

CC(=O)[C@@H]1[C@@H](C(=O)c2ccc(C)cc2)[C@]2(C(=O)Nc3ccccc32)[C@H]2C=Cc3cc(F)ccc3N12
inactive: [1] 2.2% | [2] 1.6% | [3] -6.9%

COc1ccc(NC(=O)C2CCCN2C(=O)OC(C)(C)C)cc1 (centres undefined)
inactive: [1] 4.1% | [2] 0.9% | [3] -2.4%
